Laboratory results taken from PubChem BioAssay.

target: Torsin-1A (Homo sapiens) (UniProt O14656); experiment: TOR1A wild-type binding on microarray – cell lysate, small-molecule microarray, lysate, 635/667 nm, primary screen (AID 1149); conditions: COS7 hTOR1A-WT lysate, 635 nm fluorescence, higher = more signal
Sequence (O14656 whole entry, looked up): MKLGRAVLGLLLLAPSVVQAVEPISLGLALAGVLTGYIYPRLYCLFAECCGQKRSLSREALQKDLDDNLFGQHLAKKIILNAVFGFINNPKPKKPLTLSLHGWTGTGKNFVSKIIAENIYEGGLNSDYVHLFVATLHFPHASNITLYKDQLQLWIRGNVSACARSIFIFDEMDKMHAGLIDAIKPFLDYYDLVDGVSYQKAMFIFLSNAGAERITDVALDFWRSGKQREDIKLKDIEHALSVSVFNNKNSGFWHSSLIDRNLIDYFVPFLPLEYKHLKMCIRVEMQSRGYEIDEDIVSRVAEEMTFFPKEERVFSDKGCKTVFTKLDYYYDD

**Q.** With C=CCN1C(=O)[C@@]2(Cc3ccccc31)N=C(c1ccc(OCCCO)cc1)O[C@H]2c1ccccc1 as the compound, how does the composite z-score read?
**A.** 0.698

**Q.** For [N-]=[N+]=Nc1ccccc1[C@@H]1OC(c2ccc(OCCCO)cc2)=N[C@]1(CCS(=O)(=O)c1ccccc1)C(N)=O, which composite z-score is on record?
**A.** 0.641

**Q.** Which composite z-score does the source give for CN(C)C(=O)[C@@]1(CCS(=O)(=O)c2ccccc2)COC(c2ccc(OCCCO)cc2)=N1 here?
**A.** 1.24

**Q.** For CCOC(=O)C[C@H]1[C@H](OC(=O)c2cc3ccccc3oc2=O)[C@@H](NC(=O)c2ccccc2)c2cc(OCCCO)ccc2N1C(=O)c1ccc2ccccc2n1, which composite z-score is on record?
**A.** 0.0356

**Q.** Which composite z-score does the source give for C=CCOC(=O)[C@H]1[C@@H]2C(=O)O[C@@H](c3ccccc3)[C@@H](c3ccccc3)N2[C@@H](c2ccc(OCCOC(=O)[C@H]3C[C@H]4C(=O)N[C@@H](CCCCNC(C)=O)C(=O)N4[C@H]3c3cccc(OCCO)c3)cc2)[C@]12C(=O)Nc1ccccc12 here?
**A.** 0.983

**Q.** With CC(C)C(CO)N1C(=O)[C@@H]2C3C(=O)OCCC/C=C\[C@H]3OC23C=CCN(CCN2CCOCC2)C(=O)[C@@H]13 (stereo not given in full) as the compound, how does the composite z-score read?
**A.** -0.111

**Q.** With O=C(NCCN1CCOCC1)C1N=C(c2ccc(OCCCO)cc2)N(c2ccccc2)O1 (stereo not given) as the compound, how does the composite z-score read?
**A.** 1.86

**Q.** COC(=O)[C@@]1(Cc2ccccc2)[C@H]2c3cc(C(=O)N4CCCC4)n(Cc4ccc(S(C)(=O)=O)cc4)c3C[C@H]2CN1C(=O)c1ccccc1 was tested. Which composite z-score did it give?
**A.** 0.758

**Q.** How did the composite z-score turn out when O=C1[C@@]23C=C(Br)[C@H](C[C@@H]2CCOC3)[C@@]12CO2 was run?
**A.** 0.441

**Q.** For O=C(c1ccccc1)N1C(=O)[C@]2(COC(c3ccc(OCCCO)cc3)=N2)Cc2ccccc21, which composite z-score is on record?
**A.** 0.273

**Q.** For Cc1nc2cc(Br)ccc2c(=O)o1, which composite z-score is on record?
**A.** 0.842

**Q.** For CCCCC(CC)C(O)C1C=CC2C(=O)N(Cc3ccccc3)C(=O)C2N1n1cnnc1 (stereo not given), which composite z-score is on record?
**A.** 0.17

**Q.** With CC(C)C(O)C1C=CC2C(=O)NC(=O)C2N1Nc1ccc(Cl)cc1Cl (stereo not given) as the compound, how does the composite z-score read?
**A.** 0.41

**Q.** How did the composite z-score turn out when COCCOC(=O)N1C(=O)[C@@]2(c3ccccc31)[C@H](c1ccc(O)cc1)N1[C@H](c3ccccc3)[C@H](c3ccccc3)OC(=O)[C@H]1[C@@H]2C(=O)Nc1nc2ccccc2s1 was run?
**A.** 0.514

**Q.** With CC(C)C(=C=CC[C@@H](O)c1ccc(OCCO)cc1)C[C@@H](O)COCc1ccccc1 as the compound, how does the composite z-score read?
**A.** -0.372

**Q.** With O=C1C2C=CC(C(O)Cc3ccccc3)N(n3cnnc3)C2C(=O)N1Cc1ccccc1 (stereo not given) as the compound, how does the composite z-score read?
**A.** -0.0992

**Q.** With COCCOC(=O)N1C(=O)[C@@]2(c3cc(C#Cc4ccc(OC)cc4)ccc31)[C@H](c1ccc(O)cc1)N1[C@H](c3ccccc3)[C@H](c3ccccc3)OC(=O)[C@H]1[C@@H]2C(=O)N1CCc2cc(OC)c(OC)cc2C1 as the compound, how does the composite z-score read?
**A.** 0.807

**Q.** With COc1cc2c(cc1O)C(C1CC1)N(Cc1sc3ccccc3c1Cl)CC2 (stereo not given) as the compound, how does the composite z-score read?
**A.** 1.45

**Q.** CC(C)C(=C=CC[C@H](O)c1ccc(OCCO)cc1)CCO was tested. Which composite z-score did it give?
**A.** 1.37

**Q.** How did the composite z-score turn out when CC(=O)NCCCC[C@@H]1NC(=O)[C@@H]2C[C@H](C(=O)NCCCCCNC(=O)CS)[C@H](c3cccc(OCCO)c3)N2C1=O was run?
**A.** 0.653

**Q.** How did the composite z-score turn out when NC(=O)NCC#Cc1ccc2c(c1)[C@]1(C(=O)N2)[C@H](c2ccc(O)cc2)N2[C@H](c3ccccc3)[C@H](c3ccccc3)OC(=O)[C@H]2[C@@H]1C(=O)O was run?
**A.** -1.13

**Q.** With COc1cc(Br)cc(C(O)C2C=CC3C(=O)N(C)C(=O)C3N2N2CCCCC2)c1OC (stereo not given) as the compound, how does the composite z-score read?
**A.** 0.167

**Q.** For COc1ccc(CCNC(=O)[C@@H]2c3ccccc3C(=O)N(Cc3ccccc3Cl)[C@H]2c2ccc(CO)cc2)cc1, which composite z-score is on record?
**A.** 0.25

**Q.** With CCCCN1CC=CC23O[C@@H]4C=CCCOC(=O)C4[C@H]2C(=O)N(CCCCCCO)[C@@H]3C1=O (stereo not given in full) as the compound, how does the composite z-score read?
**A.** -1.22

**Q.** Which composite z-score does the source give for CCOC(=O)C[C@H]1[C@H](OC(=O)c2ccc(C(=O)c3ccccc3)cc2)[C@@H](NC(=O)c2ccccc2)c2cc(OCCCO)ccc2N1C(=O)c1ccc2ccccc2n1 here?
**A.** 0.478

**Q.** How did the composite z-score turn out when C=CCOC(=O)[C@H]1[C@@H]2C(=O)O[C@@H](c3ccccc3)[C@@H](c3ccccc3)N2[C@@H](c2ccc(OCCOC(=O)[C@H]3C[C@H]4C(=O)N[C@@H](CCCC[N+](C)(C)C)C(=O)N4[C@H]3c3ccc(O)cc3)cc2)[C@]12C(=O)Nc1ccc(I)cc12 was run?
**A.** 1.39

**Q.** How did the composite z-score turn out when CC(CO)N1C(=O)[C@@H]2C3C(=O)OCCC/C=C\[C@H]3OC23C=CCN(C(C)(C)C)C(=O)[C@@H]13 (stereo not given in full) was run?
**A.** 1.17

**Q.** CC1CC/C=C\[C@H]2OC34C=CCN(C(C)(C)C)C(=O)[C@H]3N(C(C)CO)C(=O)[C@@H]4C2C(=O)O1 (stereo not given in full) was tested. Which composite z-score did it give?
**A.** -0.468

**Q.** How did the composite z-score turn out when COc1ccc(C#Cc2ccc3c(c2)[C@]2(C(=O)N3)[C@H](C(=O)Nc3nc4ccccc4s3)[C@H]3C(=O)O[C@H](c4ccccc4)[C@H](c4ccccc4)N3[C@@H]2c2ccc(O)cc2)cc1 was run?
**A.** 1.41

**Q.** C=CCC(OC(C)=O)[C@@H]1[C@@H](N(Cc2ccc(-c3ccccc3)cc2)C(=O)Cc2ccc(OC)cc2)c2cc(OCCCO)ccc2N1C(=O)Cc1ccc2ccccc2c1 (stereo not given in full) was tested. Which composite z-score did it give?
**A.** -0.921

**Q.** Which composite z-score does the source give for CN1C(=O)C2C=CC(C(O)C#Cc3ccccc3)N(N3CCCCC3)C2C1=O (stereo not given) here?
**A.** 1.27

**Q.** With C=CC(=C)[C@H]1Oc2ccccc2S(=O)(=O)N2CCC[C@@H]12 as the compound, how does the composite z-score read?
**A.** -1.02

**Q.** C=CCC(OC(C)=O)[C@@H]1[C@@H](N(Cc2ccc(-c3cccc(C(F)(F)F)c3)o2)C(=O)c2ccc(C)cc2)c2cc(OCCCO)ccc2N1C(=O)Cc1ccc2ccccc2c1 (stereo not given in full) was tested. Which composite z-score did it give?
**A.** -0.563

**Q.** With COCCOC(=O)N1C(=O)[C@@]2(c3cc(C#CCC(C(=O)OC)C(=O)OC)ccc31)[C@H](C(=O)N1CCN(c3ncccn3)CC1)[C@H]1C(=O)O[C@H](c3ccccc3)[C@H](c3ccccc3)N1[C@@H]2c1ccccc1OCCO as the compound, how does the composite z-score read?
**A.** 0.135

**Q.** CC(C)=CCCC(C)=CC(O)C1C=CC2C(=O)N(C)C(=O)C2N1Nc1ccccc1 (stereo not given) was tested. Which composite z-score did it give?
**A.** -0.365
